Assay outcomes deposited in PubChem by several laboratories.
CYP2C9 activ: human CYP2C9 activators, primary screen, biochemical, luminescence; actives 1.4% (n = 96,000); activation factor at 5 µM; recombinant CYP2C9, luciferin-H conversion; active compounds read high; factor 1 = untreated enzyme, 0 = blocked; Cytochrome P450 2C9 (Homo sapiens), P11712;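 active = activation factor of 2 or more for CYP2C9 at a 5 µM dose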
Target sequence (P11712 whole entry, looked up): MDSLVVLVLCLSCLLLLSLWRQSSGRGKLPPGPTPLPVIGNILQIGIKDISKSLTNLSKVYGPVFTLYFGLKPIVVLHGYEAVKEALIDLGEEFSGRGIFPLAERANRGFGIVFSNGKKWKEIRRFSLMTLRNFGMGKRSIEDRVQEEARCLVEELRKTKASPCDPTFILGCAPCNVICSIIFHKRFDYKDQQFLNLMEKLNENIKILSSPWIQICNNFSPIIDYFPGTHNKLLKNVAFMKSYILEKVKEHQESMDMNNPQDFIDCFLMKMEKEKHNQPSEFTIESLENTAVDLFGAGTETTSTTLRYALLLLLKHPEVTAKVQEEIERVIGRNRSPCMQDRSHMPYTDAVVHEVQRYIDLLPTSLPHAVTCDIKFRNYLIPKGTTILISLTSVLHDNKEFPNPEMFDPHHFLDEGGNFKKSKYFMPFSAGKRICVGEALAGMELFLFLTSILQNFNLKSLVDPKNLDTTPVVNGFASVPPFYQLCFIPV
CYP2C19 inhib: blockers of cytochrome P450 2C19 activity – biochemical, luminescence, ADME assay, primary screen; P33261; actives 21% (n = 96,000); inhibition, % at 5 µM; CYP2C19 Supersomes, luciferin-H EGE luminescence, 30 min;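 active = CYP2C19 inhibition above a set limit at 5 µM in the primary screen, cut at about 50% in these data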
CYP2C9 inh: blockers of cytochrome P450 2C9 activity – biochemical, luminescence, ADME assay, primary screen; P11712; actives 20% (n = 96,000); CYP2C9 Supersomes, luciferin-H conversion; inhibition, % at 5 µM;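 active = blocking of liver enzyme CYP2C9 beyond about 50% at 5 µM, limit read from the data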
Cav32 inh: Cav3.2 calcium influx blockers – cell-based, Fluo-4 calcium fluorescence, FDSS, MLSMR library, primary screen; Voltage-dependent T-type calcium channel subunit alpha-1H (Homo sapiens), O95180; Cav3.2-expressing cells; active compounds read low; B-score at 10 µM; actives 4% (n = 100,000);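 active = single-dose well whose peak fluorescence ratio is a statistical outlier from its plate by either plate-standardised score or position-corrected B-score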
CYP2C19 act: human CYP2C19 activators, primary screen, biochemical, luminescence; Cytochrome P450 2C19 (Homo sapiens), P33261; recombinant CYP2C19, luciferin-H EGE luminescence; active compounds read high; 0 = fully inhibited enzyme, 1 = untreated enzyme; activation factor at 5 µM; 96,000 tested, under 10 active;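 active = activation factor of at least 2 at 5 µM in the primary screen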
Numbers stand for hits; . = inactive; / = no result given. This is a sample that favours compounds with a hit; in the whole collection about 27% have one here.

SMILES	CYP2C9 activ	CYP2C19 inhib	CYP2C9 inh	Cav32 inh	CYP2C19 act
CCOC(=O)C1CCN(C(=O)CCc2ccccc2)CC1	.	70.7	.	.	.
CCOC(=O)c1ccccc1NC(=O)/C=C/c1cc(OC)c(OC)c(OC)c1	.	.	.	.	.
O=S(=O)(NCc1ccc2c(c1)OCO2)c1cccc(S(=O)(=O)N2CCOCC2)c1	.	74.6	.	.	.
COC(=O)C1=C(C)NC2=C(C(=O)CCC2)C1c1cn(Cc2ccc(Cl)cc2Cl)nc1-c1ccccc1 (configuration not stated)	.	53	73	-7.3	.
COc1ccc(Nc2nc(C(=O)NCCCN3CCOCC3)cs2)cc1	.	.	.	.	.
COC(=O)C1=C(C)NC(C)=C(C(=O)OC)C1C(=O)OCCN1C(=O)c2ccccc2C1=O	.	80.2	70.8	.	.
O=C(OCc1nc2ccccc2[nH]1)C12CC3CC(CC(C3)C1)C2	.	.	.	-6.7	.
Cc1cc(C)cc(SCc2noc(C(=O)NC(C)C)c2C(=O)O)c1	.	.	70.2	.	.
CN1CCN(C(=O)c2cc3nc(-c4ccccc4)cc(-c4ccccc4)n3n2)CC1	.	.	.	.	.
CCOC(=O)CCC(NC(=O)c1ccc(NCN2C(=O)c3ccccc3C2=O)cc1)C(=O)OCC (configuration not stated)	.	.	55	.	.
O=C(c1ccccc1Cl)N(C(=O)c1ccccc1Cl)c1nccc(-c2cccs2)n1	.	.	76.8	.	.
CSc1nc2ccc(N3C(=O)C4CCCCC4C3=O)cc2s1 (configuration not stated)	.	.	.	.	.
O=C(Nc1ccc2nn(-c3ccccc3)nc2c1)c1cccs1	.	.	.	.	.
CCC(C)c1nc2c(c(N3CCC3=O)c1-c1ccccc1)CCCC2 (configuration not stated)	/	/	/	.	/
CC1Oc2ccccc2N(CC(=O)N2CCc3ccccc32)C1=O (configuration not stated)	.	51.6	56.5	.	.
CCOC(=O)c1c(C)[nH]c(C)c1C(=O)CSc1nnnn1-c1ccccc1	.	99.0	88.1	.	.
O=C(C1CC1)N(CCN(Cc1ccccc1)C(=O)C1CC1)Cc1ccccc1	.	54.1	.	/	.
Cc1nn(Cc2c(Cl)cccc2Cl)c(C)c1NC(=O)c1cnn2c(C(F)F)cc(-c3ccccc3)nc12	.	.	63.4	.	.
CCC(C)NS(=O)(=O)c1ccc(OCC(=O)Nc2ccc3c(c2)OCCO3)cc1 (configuration not stated)	.	.	60	.	.
COc1cccc(NC(=O)CCCOc2cc(=O)n(C)c3ccccc23)c1	.	64	.	.	.
CC1CCCCC1NC(=O)c1ccc(S(=O)(=O)N2CCCC2)cc1 (configuration not stated)	.	.	.	.	.
O=C(NCc1ccccc1)c1ccc2c(c1)C(=O)N(CC1CCCO1)C2=O (configuration not stated)	.	.	.	.	.
O=C(NC12CC3CC(CC(C3)C1)C2)c1ccc(COc2ccc(Cl)cc2[N+](=O)[O-])o1	.	.	75	.	.
COc1ccccc1NC(=O)N(c1c(N)n(Cc2ccccc2)c(=O)[nH]c1=O)C1CCCC1	.	.	.	.	.
Cc1ccccc1N1CCN(S(=O)(=O)c2ccccc2)CC1	/	/	/	-4.6	/
SMILES	CYP2C9 activ	CYP2C19 inhib	CYP2C9 inh	Cav32 inh	CYP2C19 act
COC(=O)c1cc(Cl)c(NC(=O)/C=C/c2ccc(OC)c(OC)c2)cc1OC	.	.	.	.	.
S=C1NC[C@H](Cc2cccc3ccccc23)N1CC1CCCCC1	/	/	/	.	/
Cn1c(COc2ccccc2)nnc1SCCSc1nnc(COc2ccccc2)n1C	.	.	.	.	.
O=S1(=O)C=CC(Nc2ccccc2)C1 (configuration not stated)	.	.	.	.	.
Cc1cc(C)n2nc(SCC(=O)c3ccc[nH]3)nc2n1	.	.	55	.	.
CCc1nccn1S(=O)(=O)c1ccc(OC)c(OC)c1	.	76	.	.	.
Cc1cc(Cl)c(S(=O)(=O)N2CCN(c3ccc(F)cc3)CC2)cc1OCC(N)=O	.	.	.	.	.
COc1ccc(-n2nnnc2SCC(=O)Nc2nc3c(s2)CCCC3)cc1	.	.	.	.	.
O=C(CCCOc1ccc(Cl)cc1)NCC1CCCO1 (configuration not stated)	.	.	.	.	.
CCCCC(=O)Nc1ccc(Br)cn1	.	57	.	.	.
